This note sets out measurements from PubChem BioAssay.

Assay [1] in a line: yeast TOR pathway RPL19A-GFP modulators, primary screen, cell-based, S. cerevisiae, multiplex flow cytometry (AID 1862; in the data active means percent of DMSO control GFP below about 86%;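 further: lower values mimic rapamycin by blocking the RPL19A rise seen in DMSO cells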). To be noted: S. cerevisiae RPL19A-GFP strain, flow cytometry fluorescence, 3 h; at 10 µM; stronger effect = lower value. (In general: Flow cytometry measures light scatter and fluorescence of single cells or particles in a stream.)
Assay [2] in a line: modulators of MEP2-GFP levels in yeast, primary screen, S. cerevisiae, multiplex flow cytometry (AID 1867;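 active means GFP response, as percent of the DMSO control, above the screen-wide mean plus 3 SD, about 139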;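 further: median GFP channel fluorescence of barcode-gated MEP2-GFP cells measured by flow cytometry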). To be noted: S. cerevisiae MEP2-GFP strain, 3 h, at 10 µM, stronger effect = higher value, 100% means same as DMSO wells.
A short description of assay [3]: modulators of CIT2-GFP expression in yeast, primary screen, S. cerevisiae, GFP fusion, multiplex flow cytometry (AID 1870;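 active means percent response above a set limit, the screen-wide mean plus 3 SD, cut at about 130% in these data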;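 further: barcoded CIT2-GFP strain pooled with four other GFP strains with rapamycin as positive control; median GFP fluorescence per well over plate mean of DMSO wells so 100% = DMSO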). To be noted: 3 h, at 10 µM, stronger effect = higher value.
Assay [4] can be described thus: modulators of LAP4-GFP expression in yeast, primary screen, S. cerevisiae, multiplex flow cytometry (AID 1873;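 active means GFP signal, as percent of the solvent control, above the screen mean plus 3 SD, about 149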). To be noted: 3 h, at 10 µM, stronger effect = higher value.
Assay [5] is described as follows: modulators of AGP1-GFP expression in yeast TOR pathway, primary screen, cell-based, multiplex flow cytometry, S. cerevisiae (AID 1887;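 active means GFP signal above the screen-wide mean plus 3 SD, that is over about 124.5% of the solvent control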;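 further: AGP1-GFP fusion strain of S. cerevisiae within a five-strain barcoded multiplex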). To be noted: 3 h, at 10 µM, stronger effect = higher value.
The nature of assay [6]: inhibitors of CD8+ T cell-vesicle binding, pilot screen, LFA-1/ICAM-1 modulator project, MLPCN validation set, flow cytometry (AID 2523).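 On vesicle binding response: mean PE anti-B7-1 fluorescence of CD8+ cells relative to row control; 100% = QL9-loaded vesicles with DMSO vehicle in the same plate row.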 To be noted: 2C mouse CD8+ T cells, at 7 µM, stronger effect = lower value; double positive events: measured here: CD8+/vesicle+ event percentage.
The target of assay [7] is Integrin beta-1 (Homo sapiens) + Integrin alpha-4 (Homo sapiens) (UniProt P13612+P05556). Kind of assay: inhibition of HUTS-21 binding to VLA-4, pilot screen, VLA-4 allosteric modulator project, U937 cells, HUTS-21 mAb, flow cytometry, validation set (AID 2674;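 active means inhibition above 50%, about 3 SD of the validation set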;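 further: antibody binding induced by the VLA-4 ligand LDV present at three times its Kd; 0% = LDV ligand with antibody and no compound and 100% = antibody without LDV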). To be noted: HUTS-21 LIBS mAb binding, at 6.7 µM, stronger effect = higher value, binding induced by LDV ligand.
Sequence of Integrin beta-1 (Homo sapiens) + Integrin alpha-4 (Homo sapiens) (P05556 whole entry, looked up): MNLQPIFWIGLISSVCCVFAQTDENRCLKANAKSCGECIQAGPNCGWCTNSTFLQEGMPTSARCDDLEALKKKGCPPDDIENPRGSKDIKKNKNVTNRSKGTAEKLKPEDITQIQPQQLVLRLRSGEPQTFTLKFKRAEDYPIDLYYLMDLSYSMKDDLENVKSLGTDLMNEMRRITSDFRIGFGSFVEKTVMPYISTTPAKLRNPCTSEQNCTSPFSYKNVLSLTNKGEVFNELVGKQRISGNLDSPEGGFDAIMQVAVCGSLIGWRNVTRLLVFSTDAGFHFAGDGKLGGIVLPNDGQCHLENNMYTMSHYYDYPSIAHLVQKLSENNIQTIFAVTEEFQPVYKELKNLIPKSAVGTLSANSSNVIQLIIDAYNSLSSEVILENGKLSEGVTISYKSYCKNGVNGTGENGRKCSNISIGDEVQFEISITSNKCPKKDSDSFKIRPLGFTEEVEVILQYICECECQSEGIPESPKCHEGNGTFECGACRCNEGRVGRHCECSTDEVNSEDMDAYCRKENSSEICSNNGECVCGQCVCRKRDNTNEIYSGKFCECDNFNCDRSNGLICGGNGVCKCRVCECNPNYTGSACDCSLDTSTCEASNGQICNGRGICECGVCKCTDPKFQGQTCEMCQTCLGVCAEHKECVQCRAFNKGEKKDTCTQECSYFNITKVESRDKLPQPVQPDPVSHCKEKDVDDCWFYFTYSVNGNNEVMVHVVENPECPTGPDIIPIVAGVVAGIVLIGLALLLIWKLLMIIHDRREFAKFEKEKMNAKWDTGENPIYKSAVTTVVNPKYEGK
Sequence of Integrin beta-1 (Homo sapiens) + Integrin alpha-4 (Homo sapiens) (P13612 whole entry, looked up): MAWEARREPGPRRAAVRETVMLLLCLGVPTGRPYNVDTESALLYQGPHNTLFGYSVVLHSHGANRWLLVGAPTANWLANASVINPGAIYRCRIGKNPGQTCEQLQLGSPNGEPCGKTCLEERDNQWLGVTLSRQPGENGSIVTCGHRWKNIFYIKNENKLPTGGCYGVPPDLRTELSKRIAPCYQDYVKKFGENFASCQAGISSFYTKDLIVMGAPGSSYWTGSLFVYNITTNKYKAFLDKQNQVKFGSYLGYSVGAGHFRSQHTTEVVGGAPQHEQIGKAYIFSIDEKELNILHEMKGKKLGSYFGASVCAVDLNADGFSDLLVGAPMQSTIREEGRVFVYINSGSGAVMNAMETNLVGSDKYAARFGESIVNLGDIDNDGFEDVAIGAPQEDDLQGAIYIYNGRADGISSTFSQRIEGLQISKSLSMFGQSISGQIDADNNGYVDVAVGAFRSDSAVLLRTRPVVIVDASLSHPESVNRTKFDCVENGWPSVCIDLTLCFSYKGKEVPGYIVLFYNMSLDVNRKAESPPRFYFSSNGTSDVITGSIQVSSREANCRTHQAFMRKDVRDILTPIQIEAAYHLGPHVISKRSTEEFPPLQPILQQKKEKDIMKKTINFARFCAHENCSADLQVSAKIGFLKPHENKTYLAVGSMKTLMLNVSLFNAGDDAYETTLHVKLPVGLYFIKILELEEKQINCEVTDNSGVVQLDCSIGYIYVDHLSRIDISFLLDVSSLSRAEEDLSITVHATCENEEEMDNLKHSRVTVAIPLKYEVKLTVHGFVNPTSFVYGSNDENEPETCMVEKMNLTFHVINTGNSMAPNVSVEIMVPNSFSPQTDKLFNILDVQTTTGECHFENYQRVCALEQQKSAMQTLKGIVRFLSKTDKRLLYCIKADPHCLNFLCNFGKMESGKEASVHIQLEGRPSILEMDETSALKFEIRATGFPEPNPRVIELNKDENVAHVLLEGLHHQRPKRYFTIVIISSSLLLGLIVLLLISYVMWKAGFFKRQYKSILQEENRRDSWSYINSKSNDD
Assay [8] is described as follows: superoxide lowering in aged yeast cells, pilot screen, validation compound set (AID 2706;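 active means superoxide response below 65% of plate, a cut near 3 SD across the whole screen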;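 further: yeast exposed to compound for one week at 30 degrees C before staining; 100% = mean of all compound wells on the same plate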). To be noted: S. cerevisiae aging, superoxide DHE fluorescence; at 10 µM, stronger effect = lower value.
The target of assay [9] is Beta-adrenergic receptor kinase 1 (Homo sapiens) (UniProt P25098). Kind of assay: GRK2 binders displacing RNA aptamer, biochemical, validation, human GRK2, bead flow cytometry (AID 488806;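 active means aptamer binding inhibition above 30%, about 3 SD of noise from non-fluorescent compounds; inactive means inhibition at or below 30%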). To be noted: bead-bound GRK2, FAM-aptamer displacement, at 10 µM, stronger effect = higher value.
Sequence of Beta-adrenergic receptor kinase 1 (Homo sapiens) (P25098 whole entry, looked up): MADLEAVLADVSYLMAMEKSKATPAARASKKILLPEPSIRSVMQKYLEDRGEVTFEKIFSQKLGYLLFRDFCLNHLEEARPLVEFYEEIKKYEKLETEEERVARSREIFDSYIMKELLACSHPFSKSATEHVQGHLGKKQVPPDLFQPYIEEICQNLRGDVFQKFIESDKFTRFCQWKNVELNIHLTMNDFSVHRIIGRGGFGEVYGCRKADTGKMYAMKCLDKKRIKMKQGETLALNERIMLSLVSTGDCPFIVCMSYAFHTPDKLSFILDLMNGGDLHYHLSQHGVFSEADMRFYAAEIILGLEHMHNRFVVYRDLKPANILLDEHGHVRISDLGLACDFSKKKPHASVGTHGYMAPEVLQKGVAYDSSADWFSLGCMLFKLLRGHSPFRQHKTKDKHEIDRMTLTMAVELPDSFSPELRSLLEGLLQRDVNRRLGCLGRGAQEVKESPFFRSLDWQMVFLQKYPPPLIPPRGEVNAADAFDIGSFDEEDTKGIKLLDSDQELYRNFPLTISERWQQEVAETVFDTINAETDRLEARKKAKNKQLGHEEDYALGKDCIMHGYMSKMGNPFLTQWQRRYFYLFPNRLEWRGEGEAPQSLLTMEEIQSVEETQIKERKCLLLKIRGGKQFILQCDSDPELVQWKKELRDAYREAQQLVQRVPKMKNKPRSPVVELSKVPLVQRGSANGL
The target in assay [10] is AP-2 complex subunit beta (Homo sapiens) (UniProt P63010). Kind of assay: inhibitors of arrestin peptide binding to AP2, pilot screen, biochemical, validation set, GST-AP2 beads, flow cytometry (AID 504541;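 active means inhibition above 54%, about 3 SD of non-fluorescent compounds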;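 further: AP2 carries R879A mutation and is captured from E. coli lysate; bead-bound FITC arrestin peptide fluorescence measuring arrestin peptide binding to AP2; 0% = DMSO wells and 100% = excess unlabeled arrestin peptide control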). Particulars: FITC arrestin peptide, at 10 µM, stronger effect = higher value, AP2 beta2 appendage fragment, R879A mutant.
Sequence of AP-2 complex subunit beta (Homo sapiens) (P63010 whole entry, looked up, the tested form may be a part, one chain of several): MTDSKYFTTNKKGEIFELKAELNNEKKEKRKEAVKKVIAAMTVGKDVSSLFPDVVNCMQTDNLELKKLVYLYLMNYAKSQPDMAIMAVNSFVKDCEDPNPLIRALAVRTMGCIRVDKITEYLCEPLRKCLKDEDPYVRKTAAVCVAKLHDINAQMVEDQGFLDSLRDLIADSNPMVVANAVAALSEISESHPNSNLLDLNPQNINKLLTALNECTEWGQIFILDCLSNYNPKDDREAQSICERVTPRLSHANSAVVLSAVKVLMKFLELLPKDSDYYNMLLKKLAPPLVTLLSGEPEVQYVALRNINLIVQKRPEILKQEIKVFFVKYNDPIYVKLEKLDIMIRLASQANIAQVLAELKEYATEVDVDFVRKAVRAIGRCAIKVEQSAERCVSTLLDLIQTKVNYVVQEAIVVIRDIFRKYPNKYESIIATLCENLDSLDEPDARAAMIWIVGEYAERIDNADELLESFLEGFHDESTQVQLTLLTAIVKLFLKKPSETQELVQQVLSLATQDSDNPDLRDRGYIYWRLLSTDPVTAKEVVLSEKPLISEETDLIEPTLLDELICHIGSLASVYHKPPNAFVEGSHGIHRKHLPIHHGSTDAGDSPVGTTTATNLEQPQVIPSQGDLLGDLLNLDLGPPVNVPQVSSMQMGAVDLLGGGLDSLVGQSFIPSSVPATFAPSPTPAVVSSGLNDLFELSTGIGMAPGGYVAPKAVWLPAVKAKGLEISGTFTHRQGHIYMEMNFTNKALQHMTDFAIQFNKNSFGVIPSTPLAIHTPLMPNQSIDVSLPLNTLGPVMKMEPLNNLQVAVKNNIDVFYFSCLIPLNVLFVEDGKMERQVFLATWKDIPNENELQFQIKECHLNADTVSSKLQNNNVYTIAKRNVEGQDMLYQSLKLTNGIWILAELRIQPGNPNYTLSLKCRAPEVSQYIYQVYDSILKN
The nature of assay [11]: yeast V-ATPase proton transport modulators, S. cerevisiae, pHLuorin, HTS validation (AID 504600; in the data active means response above about 15%;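 further: plate controls were DMSO for no effect and reference compound for full effect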). Particulars: S. cerevisiae pHLuorin cytosolic pH, at 10 µM, stronger effect = higher value.
Assay [12] has as its system anti-desmoglein-3 scFv antibody binding to human DSG3. The experiment in a line: inhibitors of anti-DSG3 scFv binding to DSG3, pilot screen, biochemical, validation compound set, bead-based, flow cytometry (AID 588368;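 active means binding below the plate cutoff, the plate median minus 3 SD, with a reading above zero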;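 further: signal is the median channel fluorescence of bead-bound GFP antibody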). Particulars: Protein G beads, DSG3-Fc, scFv-GFP binding, at 10 µM, stronger effect = lower value.
Assay [13] can be described thus: inhibitors of fungal efflux pumps CDR1, CDR2, MDR1, pilot screen, validation compound set, multiplex, phenotypic (AID 588506;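 active means efflux inhibition above 0.42, the validation set average plus 4 SD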;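 further: Nile Red retained in cells so higher fluorescence means more efflux inhibition; 0 = negative control wells and 1 = enniatin B 25 µM full block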). Particulars: S. cerevisiae pump-expressing triplex, Nile Red efflux flow cytometry; at 10 µM; stronger effect = higher value; the pumps come from Candida albicans.
For assay [14], the target named is ATP-binding cassette sub-family B member 6 (Homo sapiens) (UniProt Q9NP58). Kind of assay: ABCB6 transporter inhibitors, pilot screen, K562-ABCB6 cells, flow cytometry, validation set (AID 588550;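 active means inhibition above the screen-wide mean plus 3 SD, about 51%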;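 further: 0% = DMSO wells and 100% = benzethonium chloride 70 µM positive control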). To be noted: K562-ABCB6 porphyrin accumulation, 1 h, at 10 µM, stronger effect = higher value.
Sequence of ATP-binding cassette sub-family B member 6 (Homo sapiens) (Q9NP58 whole entry, looked up): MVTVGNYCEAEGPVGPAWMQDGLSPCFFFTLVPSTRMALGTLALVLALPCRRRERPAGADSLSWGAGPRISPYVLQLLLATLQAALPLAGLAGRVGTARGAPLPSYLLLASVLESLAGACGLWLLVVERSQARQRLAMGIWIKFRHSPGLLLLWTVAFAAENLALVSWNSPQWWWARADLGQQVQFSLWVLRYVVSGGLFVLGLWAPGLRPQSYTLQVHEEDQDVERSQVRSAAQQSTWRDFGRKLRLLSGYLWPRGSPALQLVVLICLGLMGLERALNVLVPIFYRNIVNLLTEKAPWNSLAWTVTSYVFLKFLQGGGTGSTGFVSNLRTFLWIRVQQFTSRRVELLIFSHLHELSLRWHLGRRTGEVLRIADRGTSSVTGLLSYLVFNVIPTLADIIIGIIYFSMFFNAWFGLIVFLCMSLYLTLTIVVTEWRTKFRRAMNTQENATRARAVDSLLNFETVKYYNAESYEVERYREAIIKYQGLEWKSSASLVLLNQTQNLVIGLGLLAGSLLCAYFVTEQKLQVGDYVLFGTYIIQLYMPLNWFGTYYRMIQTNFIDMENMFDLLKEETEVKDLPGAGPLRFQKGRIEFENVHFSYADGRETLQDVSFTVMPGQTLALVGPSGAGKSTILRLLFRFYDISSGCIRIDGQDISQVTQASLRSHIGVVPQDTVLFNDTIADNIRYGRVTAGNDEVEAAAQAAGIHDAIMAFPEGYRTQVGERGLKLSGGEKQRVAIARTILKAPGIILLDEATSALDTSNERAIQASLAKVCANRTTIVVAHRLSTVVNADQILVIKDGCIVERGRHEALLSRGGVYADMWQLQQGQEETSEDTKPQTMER
Assay [15] is described as follows: promoters of myeloid differentiation in arrested cells, primary screen, cell-based, GFP/MAC1 double positive, flow cytometry, validation set (AID 588685;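 active means differentiation response of at least 50%, scaled between solvent and reference control, from cells with both markers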;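 further: compound exposure lasts four days before antibody staining and flow analysis; 0% = DMSO wells and 100% = 5 µM fulvestrant positive control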). To be noted: ER-HoxA9 marrow cells, stronger effect = higher value, normalized: vehicle 0, fulvestrant 100.

Records with an inconclusive call do not appear. The source made the active and inactive calls.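 How the source made its calls, unless noted: active means response below a set limit, under 55% cells CD8-positive and vesicle-bound, and CD8 cells' 90th-percentile brightness under 279; inactive means the rest.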

In the case of `O=C1OC(c2ccc(O)cc2)(c2ccc(O)cc2)c2ccccc21`, the percent of DMSO control GFP in [1] was 97.1% (inactive). Also, the GFP response vs DMSO in assay [2] is 102% (inactive); in [4], 103% (inactive). Moreover, the percent response of DMSO control in assay [3] is 101% (inactive). Also, the GFP response, % of DMSO in assay [5] was 100% (inactive). This molecule yielded a double positive events in assay [6] of 62.5%. Moreover, the vesicle binding response in assay [6] is 180% (inactive). In addition, the inhibition – broadly, the drop in the measured response relative to a control, in per cent – in [7] is 9.09% (inactive); in assay [10], 28% (inactive); in assay [14] it was 6% (inactive). For the same molecule, the superoxide response (% of plate) in [8] was 99.3% (inactive). Further, the aptamer binding inhibition in [9] was 1% (inactive). Moreover, the response in assay [11] is -0.84% (inactive). For the same molecule, the binding (% of control) in assay [12] was 103% (inactive). The efflux inhibition (fraction of control) in assay [13] was -0.12 (inactive). Besides, in assay [15], the differentiation response was -24.4% (inactive).

For the molecule `COC(=O)C1=C(C)NC(C)=C(C(=O)OC)C1c1ccccc1[N+](=O)[O-]`, in [1], the percent of DMSO control GFP is 102% (inactive). The GFP response vs DMSO was 104% (inactive) in [2] and 108% (inactive) in [4]. Besides, the percent response of DMSO control in assay [3] is 102% (inactive). Besides, the GFP response, % of DMSO in assay [5] is 94.6% (inactive). In assay [6], this molecule had a double positive events of 53.9%. The vesicle binding response in assay [6] was 186% (inactive). The inhibition in assay [7] was 5.36% (inactive); in assay [10], 34.7% (inactive); in assay [14], 12% (inactive). Moreover, the superoxide response (% of plate) in assay [8] is 93.7% (inactive). Besides, in assay [9], the aptamer binding inhibition is -2% (inactive). Further, in assay [11], the response was -7.73% (inactive). For the same molecule, in [12], the binding (% of control) was 104% (inactive). Besides, in assay [13], the efflux inhibition (fraction of control) was -0.39 (inactive). Further, the differentiation response in assay [15] is -8.27% (inactive).

`C/C(=N\N=C1\NC(=O)C(CC(=O)Nc2ccc(Cl)cc2)S1)c1ccco1` (stereo not given): in assay [1], the percent of DMSO control GFP was 105% (inactive). For the same molecule, the GFP response vs DMSO is 101% (inactive) in assay [2] and 91.3% (inactive) in assay [4]. Further, in assay [3], the percent response of DMSO control is 104% (inactive). Besides, in assay [5], the GFP response, % of DMSO is 99.1% (inactive). Moreover, in [6], the double positive events is 54.2%. In [6], the vesicle binding response is 112% (inactive). The inhibition in [7] was -17% (inactive); in assay [10], 3.65% (inactive); in assay [14], 8% (inactive). Also, the superoxide response (% of plate) in assay [8] is 101% (inactive). The aptamer binding inhibition in assay [9] is 16% (inactive). In addition, in assay [11], the response was -0.13% (inactive). The binding (% of control) in assay [12] was 94.4% (inactive). In addition, in assay [13], the efflux inhibition (fraction of control) was 0.22 (inactive). Moreover, the differentiation response in [15] was 0% (inactive).

On to `CC(=O)O[C@H]1C(=O)[C@@]2(C)[C@H]([C@H](OC(=O)c3ccccc3)[C@]3(O)C[C@H](OC(=O)[C@H](O)C(NC(=O)c4ccccc4)c4ccccc4)C(C)=C1C3(C)C)[C@]1(OC(C)=O)CO[C@@H]1C[C@@H]2O` (stereo not given in full), for which the percent of DMSO control GFP in assay [1] is 106% (inactive). The GFP response vs DMSO was 99.9% (inactive) in assay [2] and 90.3% (inactive) in assay [4]. Besides, in assay [3], the percent response of DMSO control was 103% (inactive). In [5], the GFP response, % of DMSO was 97.3% (inactive). In [6], the double positive events stood at 55.6%. Moreover, the vesicle binding response in assay [6] is 162% (inactive). Moreover, the inhibition in assay [7] is 5.36% (inactive); in [10], 2.22% (inactive); in [14] it was 7% (inactive). For the same molecule, the superoxide response (% of plate) in assay [8] was 99% (inactive). Also, the aptamer binding inhibition in assay [9] is 3% (inactive). Moreover, the response in assay [11] is -2.34% (inactive). For the same molecule, the binding (% of control) in [12] was 94.6% (inactive). Besides, in assay [13], the efflux inhibition (fraction of control) is 0.63 (active). Besides, the differentiation response in assay [15] is 9.49% (inactive).

`CCOC(=O)NN1C(=O)c2ccccc2NC1c1ccc(OC)c(OC)c1` (stereo not given): in [1], the percent of DMSO control GFP was 95.1% (inactive). In addition, the GFP response vs DMSO in assay [2] and in assay [4] was 103% (inactive) each time. For the same molecule, the percent response of DMSO control in assay [3] is 95.9% (inactive). Also, the GFP response, % of DMSO in assay [5] is 99.6% (inactive). Further, the double positive events in assay [6] turned out to be 64.4%. Further, the vesicle binding response in assay [6] was 121% (inactive). For the same molecule, the inhibition was 7.22% (inactive) in [7], -4.55% (inactive) in assay [10] and 14% (inactive) in [14]. In [8], the superoxide response (% of plate) is 99.5% (inactive). For the same molecule, the aptamer binding inhibition in assay [9] was 2% (inactive). In addition, the response in assay [11] was -6.37% (inactive). The binding (% of control) in assay [12] is 102% (inactive). The efflux inhibition (fraction of control) in assay [13] is -0.05 (inactive). The differentiation response in assay [15] was 46.6% (inactive).
